PAFAH1B2 inh: inhibitors of human PAFAH1B2 | 340,000 tested, 1.2% active | inhibition, % at 3.39 µM | AID 492953 | recombinant PAFAH1B2, FP-rhodamine activity probe, fluorescence polarization;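 active means inhibition above the mean of all tested compounds plus 3 SD, cut at about 24% in these data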
Target sequence (P68402 whole entry, looked up): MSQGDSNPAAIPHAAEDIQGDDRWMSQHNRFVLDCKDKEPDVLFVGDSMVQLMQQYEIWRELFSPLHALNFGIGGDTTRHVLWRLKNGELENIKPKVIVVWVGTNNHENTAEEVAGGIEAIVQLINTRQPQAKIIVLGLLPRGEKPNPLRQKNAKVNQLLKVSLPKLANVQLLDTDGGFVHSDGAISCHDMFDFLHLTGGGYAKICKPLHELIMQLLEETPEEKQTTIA
PAFAH1B3 FP inh: inhibitors of human PAFAH1B3; Q15102; recombinant PAFAH1B3, FP-rhodamine probe, fluorescence polarization; inhibition, % at 3.39 µM; 340,000 tested, 0.28% active;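 active means inhibition above the screen-wide average of all tested compounds plus 3 SD, cut at about 25% in these data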
Target sequence (Q15102 whole entry, looked up): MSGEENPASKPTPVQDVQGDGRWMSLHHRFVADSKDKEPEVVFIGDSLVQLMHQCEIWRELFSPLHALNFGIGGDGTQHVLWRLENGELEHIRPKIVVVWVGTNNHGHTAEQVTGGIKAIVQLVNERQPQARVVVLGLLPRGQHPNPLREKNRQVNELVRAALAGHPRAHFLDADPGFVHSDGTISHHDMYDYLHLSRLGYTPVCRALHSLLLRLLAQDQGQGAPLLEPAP
PAFAH2 inh: PAFAH2 (human) inhibition; Q99487; recombinant PAFAH2, FP-rhodamine activity probe, fluorescence polarization; inhibition, % at 3.39 µM; 340,000 tested, 0.99% active; AID 492956;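 active means inhibition above the mean over all tested compounds plus 3 SD, cut at about 30% in these data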;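 further: inhibitors block probe labeling of enzyme so polarization drops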
pPAFAH FP inh: pPAFAH (human) enzyme inhibition. inhibition, % at 3.39 µM. Q13093. recombinant pPAFAH, FP-rhodamine probe fluorescence polarization. AID 463082. 330,000 tested, 1.5% active;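 active means inhibition above the mean inhibition across the screen plus 3 SD, cut at about 25% in these data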;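 further: inhibitors block binding of the rhodamine activity-based probe so polarization drops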
CTSL1 counter: cathepsin L1 inhibition, PFM18AAP counter-screen; 300,000 tested, 0.49% active; recombinant F. hepatica cathepsin L1, Z-Leu-Arg-MCA fluorescence; inhibition, % at 5.96 µM;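 active means inhibition above the mean of all tested compounds plus 3 SD, set per screening campaign, cut at about 17% in these data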
PP5 inh: PP5 (human) phosphatase inhibition; 320,000 tested, 0.18% active; P53041; inhibition, % at 6.7 µM; purified PP5c, OMFP substrate fluorescence;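 active means inhibition above the campaign's mean inhibition across all tested compounds plus 3 SD, cut at about 9.5% in these data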
Hits are given with their value; – = inactive; · = not tested or not shown; ! = not confirmed by another sample. Shown are actives, neighbours in structure and some others; about 3% of the full set was active somewhere.

SMILES	PAFAH1B2 inh	PAFAH1B3 FP inh	PAFAH2 inh	pPAFAH FP inh	CTSL1 counter	PP5 inh
COc1ccc(-c2csc(NC(=O)c3ccccc3Br)c2C(=O)O)cc1	–	–	–	–	–	–
Cc1ccc(C)c(SCC(=O)OCC(=O)Nc2ccc(S(=O)(=O)N3CCOCC3)cc2)c1	–	–	–	26	–	–
CCCOc1ccc(N2C(=O)CC(SCCc3nc4ccccc4[nH]3)C2=O)cc1 (configuration not stated)	–	–	–	–	–	–
COc1ccc(OC)c(C2Nc3c(Cl)ccc(C(=O)O)c3C3C=CCC32)c1 (configuration not stated)	–	–	–	25	–	–
CC(C)CC(NC(=O)/C(=C\c1ccco1)NC(=O)c1ccco1)C(=O)O (configuration not stated)	–	–	–	–	38	–
COc1ccccc1C(CNC(=O)CCNC(=O)c1ccccc1Cl)N1CCCC1 (configuration not stated)	–	–	–	–	–	–
CC(C)(C)c1ccc(S(=O)(=O)N2CCN(Cc3cc4c(cc3O)OCO4)CC2)cc1	–	–	–	–	·	–
Cc1ccc2nc(SCC(=O)Nc3cc(C)on3)nc(=O)n2c1	–	–	–	–	–	–
N#C/C(=C\c1ccc(-c2ccccc2[N+](=O)[O-])o1)C(=O)Nc1nc(-c2cccs2)cs1	–	–	–	30	–	–
COc1cccc(/C=N/NC(=O)c2cc3c(OC)cccc3[nH]2)c1OC	–	–	–	–	–	–
CC(=O)Oc1cc(C(=O)OCC(=O)NC23CC4CC(CC(C4)C2)C3)cc(OC(C)=O)c1OC(C)=O	65	–	88	·	·	·
Cc1ccc(C(=O)CCC(=O)OCC(=O)Nc2ccccc2SCC#N)cc1	–	–	–	27	·	–
C[C@]12CCC(=O)C=C1C=C[C@@H]1[C@@H]2CC[C@@]2(C)[C@H]1CC[C@@]21CCC(=O)O1	–	–	–	·	·	·
Cc1ccc(/C=C/C(=O)N2CCN(S(=O)(=O)c3c(C)c(C)cc(C)c3C)CC2)o1	–	–	–	–	43	–
COc1ccc(-c2nc(C#N)c(N3CCC(C)CC3)o2)cc1	–	–	–	–	–	–
Cc1c(C)c2ccc(OCC(=O)Nc3ccccc3C(N)=O)cc2oc1=O	–	–	–	–	–	–
CC(C)n1cnc2c(NCc3ccccc3)cc(Cc3ccc(F)cc3)cc21	–	–	–	28	·	–
COc1cc2c(cc1NC(=O)C(F)(F)F)-c1ccc(NC(=O)C(F)(F)F)cc1C2	–	–	–	·	·	·
C[C@H](CO)N1C[C@H](C)[C@@H](CN(C)C(=O)Nc2ccc(C(F)(F)F)cc2)Oc2c(NC(=O)Nc3ccc4c(c3)OCO4)cccc2C1=O	61	–	–	–	·	·
COC(=O)CN(C#N)c1nc(NC(C)C)nc(OC)n1	–	–	–	–	80	–
O=C(CSc1nc2ccccc2n1CCc1ccccc1)N1CCOCC1	–	–	–	–	–	–
N/C(=N\OC(=O)CCc1ccccc1)c1ccc(Br)cc1	71.0	–	–	–	–	–
CC(=O)c1cccc(CN2CCC(n3nccc3NC(=O)c3ccc4c(c3)OCO4)CC2)c1	–	–	–	–	–	–
O=C(c1cccc(Cl)c1)N1CCN(C2CCCCC2)CC1	–	–	–	–	25.2	–
Cn1cc(/C=N/NC(N)=S)c2ccccc21	–	–	–	–	99.8	–
SMILES	PAFAH1B2 inh	PAFAH1B3 FP inh	PAFAH2 inh	pPAFAH FP inh	CTSL1 counter	PP5 inh
CC1CC(C)CN(S(=O)(=O)c2ccc3c(c2)CC(=O)N3)C1 (configuration not stated)	28	–	–	–	·	–
CNC(=O)CS(=O)CC(=O)Nc1cc(OCCOC)c(Cl)cc1Cl (configuration not stated)	–	–	–	30.4	–	–
COCCn1c(SCC(=O)Nc2cc(C)on2)nc2c(c1=O)SCC2	–	–	–	–	–	–
COc1ccc(CNCCCC(=O)Nc2c(Cl)ccc(C)c2Cl)cc1OC	–	–	–	–	–	–
COCC(=O)N(Cc1cc2cc(C)ccc2[nH]c1=O)c1ccccc1	–	–	–	–	–	–
CCCCCC(=O)Nc1ccc(-c2nnc3n2CCCCC3)cc1	–	–	–	–	–	–
CCN(C(=O)COC(=O)/C=C/c1ccc(OC)c(OC)c1)c1c(N)n(Cc2ccccc2)c(=O)[nH]c1=O	–	–	–	·	·	·
Cc1c(NC(=O)CSCc2ccc(Cl)cc2Cl)cccc1C(=O)O	–	–	–	–	19	–
O=C(O)C1C2CCC(O2)C1C(=O)Nc1cnn(Cc2ccccc2)c1 (configuration not stated)	–	–	–	–	–	41
Cc1ccc2[nH]c3c(c2c1)CN(C(=O)CN(C)CC1OCCO1)CC3	–	–	–	–	17	–
CCC(C)c1ccc(NC(=O)c2c([N+](=O)[O-])cnn2CC)cc1 (configuration not stated)	–	–	–	·	·	·
CC(C)C[C@@H](CN)NC(=O)c1nc[nH]c1C(=O)N[C@@H](CC(=O)O)C(=O)CNC[C@H](C)NC(=O)c1nc[nH]c1C(=O)N[C@@H](CC(=O)O)C(=O)O	–	–	–	·	·	·
Cn1c(=S)[nH]c2sc3c(c2c1=O)CCC(C(C)(C)C)C3 (configuration not stated)	43.5	–	–	–	–	–
CC(=O)Nc1ccc2c(c1)Cc1cc(N3C(=O)C=CC3=O)ccc1-2	–	–	–	·	·	·
CC(C)(C)c1ccc(S(=O)(=O)N2CCN(C(=O)C3=COCCO3)CC2)cc1	–	–	–	–	·	–
Cc1ccc2c(c1)N(CC(=O)N1CCCCC1c1cccnc1)C(=O)CO2 (configuration not stated)	–	–	–	–	18.2	–
O=C(CSCc1ccc(Cl)cc1Cl)Nc1ccc(O)cc1C(=O)O	28	–	–	–	–	–
Cc1ccccc1C(OCC(O)CN1CCN(CCO)CC1)c1ccccc1 (configuration not stated)	–	–	–	–	–	–
COc1cccc(NC(=O)C(c2ccccc2)N2CCN(CC(=O)N3CCOCC3)CC2)c1 (configuration not stated)	–	–	–	–	·	–
CCc1cccc(NC(=O)c2ccc(NS(=O)(=O)c3c(C)noc3C)cc2)c1	–	–	–	29	–	–
O=C(O)/C=C\C(=O)Nc1ccc(N2CCN(c3ccc(Cl)cc3)CC2)cc1	25	–	–	–	–	–
Cc1ccc(NC(=O)c2sc(N)nc2-c2ccc([N+](=O)[O-])cc2)cc1C	–	–	–	–	–	–
O=C(CSc1nnc(CNC(=O)c2cccs2)o1)Nc1cccc(C(F)(F)F)c1	26	–	–	–	–	–
Cc1ccc(N2CCN(/N=C/c3ccncc3)CC2)cc1	–	–	–	–	–	–
COc1ccc(CCN=C(N)NS(=O)(=O)c2ccccc2)cc1	–	–	–	–	–	–
CC(O)(c1ccc(Cl)cc1)C(c1ccccc1)c1ccccn1 (configuration not stated)	–	–	–	·	·	·
COc1ccc2oc(=N)c(C(=O)Nc3ccccc3Cl)cc2c1	–	–	–	–	20	–

Screening data from PubChem BioAssay.
